GALK inhibitor: blocks human galactokinase activity. AID 1868. 0.007% of 270,000 active. Purified GALK, Kinase-Glo residual ATP luminescence. Potency, µM (top dose mostly 57.5 µM), actives largely listed as inhibitors
Target sequence (P51570 whole entry, looked up): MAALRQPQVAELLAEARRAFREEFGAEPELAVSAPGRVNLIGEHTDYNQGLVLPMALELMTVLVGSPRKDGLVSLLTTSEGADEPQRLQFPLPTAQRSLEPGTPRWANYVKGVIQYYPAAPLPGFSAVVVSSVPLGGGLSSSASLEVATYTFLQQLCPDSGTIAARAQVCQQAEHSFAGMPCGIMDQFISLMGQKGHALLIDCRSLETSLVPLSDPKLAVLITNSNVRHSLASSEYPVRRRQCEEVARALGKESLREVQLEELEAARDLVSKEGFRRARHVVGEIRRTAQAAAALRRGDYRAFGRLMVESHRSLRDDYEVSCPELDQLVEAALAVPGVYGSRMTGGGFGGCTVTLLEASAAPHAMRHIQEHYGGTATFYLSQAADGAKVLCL
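GALK at 5 nM final was combined with compound, 35 uM ATP and 100 uM galactose in HEPES pH8.0 with MgCl2 and DTT. The reaction ran one hour at room temperature before luminescent ATP detection.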
rTrxR1 inhibitor: inhibitors of rat thioredoxin reductase 1 | O89049 | recombinant rTrxR1, NADPH fluorescence consumption, selenite substrate | Potency, µM (titrated, usually from 114 µM), hits mostly inhibitors | 1% of 390,000 active | AID 588453; note: nearly all actives have a fitted effect of over 65% in size
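Rat TrxR1 (90 nM in the dispensed reagent) was pre-reduced with 400 uM NADPH for 5 min at room temperature, then incubated with compound for 15 min. After 400 uM selenite was added, NADPH fluorescence (Ex 340/Em 450 nm) was followed for 8 min.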
RORg inh: blocks mouse ROR gamma transcriptional activity | P51450 | Drosophila S2 Gal4-RORgamma UAS-luciferase reporter, 20 h | Potency, µM (series often up to 53.6 µM), hits mostly inhibitors | 5.4% of 310,000 active | AID 2551; note: nearly all actives have a fitted effect of over 60% in size
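Schneider cells (Drosophila), stable Gal4 DBD–ROR gamma + UAS-luc; 1 hr cmpd preincubation; Cu2+ induction 700 uM final; 20 hr ambient; luminescence.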
Coupling enz: coupling enzyme interference in Giardia aldolase counter-screen. AID 2472. 0.67% of 290,000 active. coupling enzyme system counterscreen, AmpLite Red fluorescence. activity change, negative = inhibition, % at 58.2 µM, hits read low; in the data active = activity change below about -30%
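Counterscreen of the coupled detection system alone, without aldolase: glyceraldehyde-3-phosphate coupling enzymes plus AmpLite Red readout. Compounds at 57.5 uM final, 10 min RT preincubation, 20 min RT reaction, fluorescence 525/598 nm.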
TrxR1 substrate: is turned over as a substrate by rat TrxR1. O89049. purified TrxR1 substrate turnover, NADPH consumption readout. Potency, µM (doses to about 114 µM). 0.01% of 390,000 active. AID 588456; note: nearly all actives have a fitted effect of over 50% in size
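Rat TrxR1, dispensed at 90 nM, was prereduced with 400 uM NADPH (final) for 5 min at ~22 deg C, then incubated with compound 15 min before 400 uM selenite. A first-read NADPH fluorescence drop versus no-compound background flagged substrates.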
VP16 counter: counter-screen for ROR gamma inhibitors: Gal4-VP16 reporter; Drosophila S2 Gal4-VP16 UAS-luciferase, luminescence, 20 h; AID 2546; Potency, µM (highest dose often 53.6 µM), hits mostly inhibitors; 3.5% of 310,000 active;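 note: Gal4-VP16 expression switched on by copper sulfate through the metallothionein promoter; nearly all actives have a fitted effect of over 50% in size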
Each line names hits and unclear results; the compound was inactive in the other large screens. A selection: hits, their analogues and other compounds. The true share with any hit is near 5.9%. Unless noted, calls come from the whole dose curve; as a rule, active = well fitted curve in the direction sought with a large enough effect; inconclusive = small, poorly fitted or top-dose-only effect, or another doubt; inactive = no such curve, though single readings can be large; an effect the other way counts as inactive or inconclusive.

Cc1ccc2cc(C=C(C#N)C#N)c(Cl)nc2c1	rTrxR1 inhibitor 25µM, RORg inh inconclusive, VP16 counter inconclusive
CCN(CC)c1ccc(N=Cc2c(O)n(Cc3ccco3)c(=O)[nH]c2=O)cc1	none
CC1[C@H]2Cc3ccc(O)cc3[C@]1(C)CCN2C (some centres not stated)	none (no result: GALK inhibitor, RORg inh, Coupling enz, VP16 counter)
C[C@H]1[C@@H](OS(=O)(=O)O)C[C@@H]2C[C@H]([C@@H](O)c3cc(=O)[nH]c(=O)[nH]3)NC3=NC[C@H]1N32	none (no result: GALK inhibitor, RORg inh, Coupling enz, VP16 counter)
CC(C)c1oc(=O)cc2c1[C@@H](O)[C@H]1OC(=O)[C@@]3(C)CC[C@@H](O)[C@@]2(C)C13 (some centres not stated)	RORg inh 20µM, VP16 counter 5µM (no result: GALK inhibitor)
CNc1cc(Cl)c2nonc2c1[N+](=O)[O-]	rTrxR1 inhibitor 0.35µM, RORg inh 1µM, VP16 counter 3.5µM
CC1(C)C(C=C(Cl)Cl)C1C(=O)OC(C#N)c1cccc(Oc2ccccc2)c1 (configuration not stated)	none (no result: GALK inhibitor, rTrxR1 inhibitor, TrxR1 substrate)
CN1CC[C@@]2(C)c3cc(O)ccc3N(C)[C@@H]12	Coupling enz -78 (no result: GALK inhibitor)
C[C@H]1C2Cc3ccc(O)cc3[C@]1(C)CCN2CC1CC1	rTrxR1 inhibitor inconclusive (no result: GALK inhibitor, RORg inh, Coupling enz, VP16 counter)
[Cl-].[Cl-].[Hg+2]	RORg inh inconclusive, VP16 counter 18µM (no result: GALK inhibitor, rTrxR1 inhibitor, Coupling enz, TrxR1 substrate)
CN1CCN(c2ccc([N+](=O)[O-])c3no[n+]([O-])c23)CC1	RORg inh 1.3µM, VP16 counter 5.6µM
C[C@]12CC[C@@H]3c4ccc(OC(=O)N(CCCl)CCCl)cc4CC[C@H]3[C@@H]1CC[C@@H]2O	none (no result: GALK inhibitor, rTrxR1 inhibitor, Coupling enz, TrxR1 substrate)
COc1ccc(CNC(=O)CCC(=O)N2C[C@H]3C[C@H](C2)c2cccc(=O)n2C3)cc1	none (no result: GALK inhibitor)
Cc1cc(C(=O)CN2C(=O)c3ccccc3C2=O)c(C)n1C1CC1	VP16 counter 16µM
COc1ccccc1NC(=O)COC(=O)c1cc(C)n(C2CC2)c1C	none (no result: GALK inhibitor, RORg inh, Coupling enz, VP16 counter)
N#CCCC#N	RORg inh inconclusive (no result: GALK inhibitor, rTrxR1 inhibitor, Coupling enz, TrxR1 substrate)
COc1ccc(C)cc1NC(=O)c1cccn(Cc2ccccc2Cl)c1=O	none (no result: GALK inhibitor, RORg inh, Coupling enz, VP16 counter)
COc1ccc(N)cc1	none (no result: GALK inhibitor, rTrxR1 inhibitor, Coupling enz, TrxR1 substrate)
S=C1Nc2ccccc2Sc2ccccc21	RORg inh 2µM, VP16 counter 5µM
CCCCC(=O)N/N=C/c1c(O)n(CCc2ccccc2)c(=O)[nH]c1=O	RORg inh 10µM
COc1ccc(C(=O)O/N=C(/C(N)=O)P(=O)(OC(C)C)OC(C)C)cc1	rTrxR1 inhibitor inconclusive, RORg inh 16µM, VP16 counter 7.9µM
COc1ccc(-n2c(/C=C/c3cccc(F)c3)nc3ccccc3c2=O)cc1Cl	none (no result: GALK inhibitor, RORg inh, Coupling enz, VP16 counter)
O=C(N/N=C/c1cccc([N+](=O)[O-])c1)c1cnccn1	RORg inh inconclusive
CCCCC(=O)N/N=C/c1c(O)n(CC)c(=S)[nH]c1=O	RORg inh 11µM, VP16 counter inconclusive
C[C@@H](Cc1cccc(C(F)(F)F)c1)NCCCc1ccccc1	RORg inh 22µM (no result: GALK inhibitor, rTrxR1 inhibitor, TrxR1 substrate)
CN1C(=O)C(=Cc2cn(CC(=O)N3CCCC3)c3ccccc23)C(=O)N(C)C1=O	none
[Hg+][c]1ccccc1	rTrxR1 inhibitor inconclusive, RORg inh inconclusive, VP16 counter 2.8µM (no result: GALK inhibitor, Coupling enz)
CCN(CCO)c1ccc(N=Cc2c(O)n(C)c(=S)[nH]c2=O)cc1	Coupling enz -47
C[N+](C)(C)CC1CCCC1=O (configuration not stated)	none (no result: GALK inhibitor, RORg inh, Coupling enz, VP16 counter)
CCN1C(=O)NC(=O)/C(=C\c2cn(CC(=O)N3CCCCC3C)c3ccccc23)C1=O (configuration not stated)	rTrxR1 inhibitor 20µM
C[C@]12CC[C@@H]3c4cc(O)c(O)cc4CC[C@H]3[C@@H]1CC[C@@H]2O	rTrxR1 inhibitor inconclusive, RORg inh 13µM, VP16 counter inconclusive
CCOC(=O)c1c(C)n(Cc2ccco2)c2c1cc(O)c1ccccc12	RORg inh inconclusive
CN1CC[C@@]2(C)c3cc(O)ccc3N(C)C2O1 (some centres not stated)	RORg inh inconclusive, Coupling enz -72, VP16 counter inconclusive (no result: GALK inhibitor)
COc1ccc(C(O)P(=O)(OC(C)C)OC(C)C)cc1 (configuration not stated)	none
COc1cccc(/C=N/NC(=O)c2c(C)nc3ccc(Br)cn23)c1	RORg inh 14µM, Coupling enz -33, VP16 counter inconclusive
CCCCC/C=C\C/C=C\C/C=C\C/C=C\CCCC(=O)NCc1ccoc1	none (no result: GALK inhibitor, rTrxR1 inhibitor, TrxR1 substrate)
O=C(Nc1nnc(-c2ccco2)o1)c1cccc2ccccc12	RORg inh 0.032µM
C[C@@]12CCC(Cl)C[C@H]1CCC1C2CC[C@]2(C)C(=O)CCC12 (some centres not stated)	none (no result: GALK inhibitor, rTrxR1 inhibitor, TrxR1 substrate)
CN(Cc1ccc(OC(F)F)cc1)Cc1nc2c(Br)cc(Br)cc2c(=O)[nH]1	RORg inh 3.2µM, VP16 counter 13µM
CC1(C)C(=O)C=C[C@@]2(C)C1=C(O)C(=O)[C@@]1(C)C2CC[C@@]2(C)C(c3ccoc3)C[C@H]3O[C@@]321 (some centres not stated)	RORg inh 8.9µM, VP16 counter 10µM (no result: GALK inhibitor, rTrxR1 inhibitor, TrxR1 substrate)
Cc1cc(N2CCCC2)ccc1C=C(C#N)C#N	none
O=C1NC(=O)N(c2ccc(Cl)cc2)C(=O)/C1=C\c1ccc(Sc2nc3ccccc3[nH]2)o1	rTrxR1 inhibitor 13µM
CCCCC/C=C\C/C=C\C/C=C\C/C=C\CCCC(=O)NCCCC(=O)O	none (no result: GALK inhibitor, rTrxR1 inhibitor, TrxR1 substrate)
COc1ccccc1/C=C1/C(=N/O)C2CCN1CC2	none
C#CCN[C@H](C)Cc1ccccc1	none (no result: GALK inhibitor, RORg inh, Coupling enz, VP16 counter)
CN1CCN(c2ccc(S(C)(=O)=O)cc2[N+](=O)[O-])CC1	none
C[C@]12CC[C@@H]3c4ccc(O)c(O)c4CC[C@H]3[C@@H]1CC[C@@H]2O	rTrxR1 inhibitor inconclusive, RORg inh inconclusive, Coupling enz -47
CC(C)(C)OO	none (no result: GALK inhibitor, rTrxR1 inhibitor, Coupling enz, TrxR1 substrate)
COC(=O)[C@]1(C)CC[C@@]2(C)CC[C@@]3(C)C4=CC=C5C(=CC(=O)C(O)=C5C)[C@@]4(C)CC[C@@]3(C)C2C1 (some centres not stated)	RORg inh 4µM, VP16 counter 3.5µM (no result: GALK inhibitor, rTrxR1 inhibitor, TrxR1 substrate)

Compound activity from PubChem.
